Experimental data from article PMC7862700, “An all-to-all approach to the identification of sequence-specific readers for epigenetic DNA modifications on cytosine”.

Legend:
Assay in all cases: DAPPL (digital affinity profiling via proximity ligation, sequencing); 10 mM Tris-HCl pH 7.5, 50 mM NaCl, 1 mM DTT, 4% glycerol, room temperature, 30 min; GST-TFs on glutathione beads, 16-mer random dsDNA library, 0.1% formaldehyde crosslink after washing; high values mean tight binding
Settings in all cases: protein: recombinant; tags: N-terminal GST; dsDNA, one strand shown
FEV = target: T1, FEV (Homo sapiens, UniProt Q99581 1-238)
T1 sequence: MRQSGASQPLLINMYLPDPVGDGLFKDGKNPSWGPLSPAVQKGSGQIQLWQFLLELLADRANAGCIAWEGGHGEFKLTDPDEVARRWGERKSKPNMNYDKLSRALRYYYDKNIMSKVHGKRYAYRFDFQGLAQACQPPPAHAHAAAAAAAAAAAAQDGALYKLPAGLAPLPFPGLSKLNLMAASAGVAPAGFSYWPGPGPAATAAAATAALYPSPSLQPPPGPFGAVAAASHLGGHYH
Method in brief: (§1)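 Yeast served to express human transcription factors as GST fusions, which were then captured on glutathione beads and labelled with DNA barcodes. Pooled with a tag-only sample, they were incubated with 200 nmole of a 16-mer random double-stranded DNA library for 30 min at room temperature in Tris/NaCl/DTT/glycerol buffer, washed, crosslinked with 0.1% formaldehyde, ligated by proximity, amplified by PCR and sequenced. Dividing each hexamer's read frequency for a factor by its frequency for the tag-only sample gives the binding signal.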

ETV5 = ETV5 (Homo sapiens, UniProt P41161 1-510)
Method in brief: as §1

SPIC = target: T2, SPIC (Homo sapiens, UniProt Q8N5J4 1-248)
T2 sequence: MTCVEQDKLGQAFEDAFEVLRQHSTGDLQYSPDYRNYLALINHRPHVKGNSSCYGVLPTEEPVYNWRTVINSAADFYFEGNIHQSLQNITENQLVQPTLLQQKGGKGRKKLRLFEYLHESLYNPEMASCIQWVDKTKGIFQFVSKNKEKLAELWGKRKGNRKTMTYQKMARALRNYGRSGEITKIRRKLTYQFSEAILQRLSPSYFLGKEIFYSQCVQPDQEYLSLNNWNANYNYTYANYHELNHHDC
Method in brief: as §1

ELF4 = ELF4 (Homo sapiens, UniProt Q99607 1-663)
Method in brief: as §1

ELK4 = target: T3, ELK4 (Homo sapiens, UniProt P28324-2 1-405)
T3 sequence: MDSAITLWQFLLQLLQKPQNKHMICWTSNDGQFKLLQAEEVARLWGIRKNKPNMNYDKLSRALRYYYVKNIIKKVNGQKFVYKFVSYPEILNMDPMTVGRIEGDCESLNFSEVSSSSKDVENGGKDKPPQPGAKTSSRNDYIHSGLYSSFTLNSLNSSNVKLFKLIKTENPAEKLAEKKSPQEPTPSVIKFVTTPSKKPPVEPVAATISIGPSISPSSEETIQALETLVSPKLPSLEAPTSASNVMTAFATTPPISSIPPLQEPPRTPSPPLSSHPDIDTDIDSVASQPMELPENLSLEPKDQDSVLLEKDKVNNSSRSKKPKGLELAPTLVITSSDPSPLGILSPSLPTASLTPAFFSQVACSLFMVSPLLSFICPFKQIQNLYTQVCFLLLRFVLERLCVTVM
Method in brief: as §1

ETV2 = target: T4, ETV2 (Homo sapiens, UniProt O00321 1-342)
T4 sequence: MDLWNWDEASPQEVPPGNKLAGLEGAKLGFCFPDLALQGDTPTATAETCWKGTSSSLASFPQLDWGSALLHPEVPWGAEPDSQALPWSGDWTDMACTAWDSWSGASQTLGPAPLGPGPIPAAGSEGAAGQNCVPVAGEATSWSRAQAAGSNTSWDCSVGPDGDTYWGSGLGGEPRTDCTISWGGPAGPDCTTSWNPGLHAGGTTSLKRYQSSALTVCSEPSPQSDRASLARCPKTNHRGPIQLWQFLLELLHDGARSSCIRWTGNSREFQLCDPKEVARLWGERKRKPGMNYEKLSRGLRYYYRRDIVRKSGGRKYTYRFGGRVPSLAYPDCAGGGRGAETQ
Method in brief: as §1

ELF3 = target: T5, ELF3 (Homo sapiens, UniProt P78545 1-371)
T5 sequence: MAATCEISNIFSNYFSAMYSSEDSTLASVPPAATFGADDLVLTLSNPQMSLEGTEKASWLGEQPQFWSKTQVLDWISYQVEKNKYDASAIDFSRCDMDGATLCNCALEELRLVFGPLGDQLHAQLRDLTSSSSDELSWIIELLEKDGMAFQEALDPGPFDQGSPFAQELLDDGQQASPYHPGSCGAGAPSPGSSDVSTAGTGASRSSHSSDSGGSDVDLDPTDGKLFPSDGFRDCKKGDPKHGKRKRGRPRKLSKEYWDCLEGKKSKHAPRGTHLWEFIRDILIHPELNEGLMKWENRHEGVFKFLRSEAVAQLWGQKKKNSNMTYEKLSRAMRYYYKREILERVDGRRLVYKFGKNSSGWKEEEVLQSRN
Method in brief: as §1

ETV1 = ETV1 (Homo sapiens, UniProt P50549 1-477)
Method in brief: as §1

ERF = target: T6, ERF (Homo sapiens, UniProt P50548 1-548)
T6 sequence: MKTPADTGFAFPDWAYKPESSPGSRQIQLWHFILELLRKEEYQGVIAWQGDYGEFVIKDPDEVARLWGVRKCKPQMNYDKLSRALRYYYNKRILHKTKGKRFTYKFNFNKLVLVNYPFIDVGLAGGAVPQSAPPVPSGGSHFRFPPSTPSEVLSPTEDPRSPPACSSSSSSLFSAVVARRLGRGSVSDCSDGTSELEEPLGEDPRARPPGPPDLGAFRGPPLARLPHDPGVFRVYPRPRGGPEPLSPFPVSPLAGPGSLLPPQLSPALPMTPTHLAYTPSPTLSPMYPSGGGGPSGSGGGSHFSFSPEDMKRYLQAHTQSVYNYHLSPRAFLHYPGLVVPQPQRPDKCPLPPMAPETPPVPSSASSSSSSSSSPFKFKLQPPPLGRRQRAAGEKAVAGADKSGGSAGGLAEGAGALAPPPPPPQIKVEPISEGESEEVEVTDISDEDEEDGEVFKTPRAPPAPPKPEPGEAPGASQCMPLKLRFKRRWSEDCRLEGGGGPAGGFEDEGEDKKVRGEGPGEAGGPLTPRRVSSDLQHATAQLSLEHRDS
Method in brief: as §1

ETV3L = target: T7, ETV3L (Homo sapiens, UniProt Q6ZN32 1-361)
T7 sequence: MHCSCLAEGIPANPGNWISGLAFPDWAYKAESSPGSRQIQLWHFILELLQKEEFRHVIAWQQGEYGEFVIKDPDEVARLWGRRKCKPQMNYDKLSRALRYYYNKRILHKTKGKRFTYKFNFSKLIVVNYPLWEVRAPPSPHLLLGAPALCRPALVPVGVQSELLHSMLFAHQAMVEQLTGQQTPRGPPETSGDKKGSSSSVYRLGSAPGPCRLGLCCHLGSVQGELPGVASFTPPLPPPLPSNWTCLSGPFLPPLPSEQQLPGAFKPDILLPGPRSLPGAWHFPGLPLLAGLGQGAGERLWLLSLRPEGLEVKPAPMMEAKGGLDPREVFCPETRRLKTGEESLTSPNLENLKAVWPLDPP
Method in brief: as §1

ETS2 = target: T8, ETS2 (Homo sapiens, UniProt P15036 1-469)
T8 sequence: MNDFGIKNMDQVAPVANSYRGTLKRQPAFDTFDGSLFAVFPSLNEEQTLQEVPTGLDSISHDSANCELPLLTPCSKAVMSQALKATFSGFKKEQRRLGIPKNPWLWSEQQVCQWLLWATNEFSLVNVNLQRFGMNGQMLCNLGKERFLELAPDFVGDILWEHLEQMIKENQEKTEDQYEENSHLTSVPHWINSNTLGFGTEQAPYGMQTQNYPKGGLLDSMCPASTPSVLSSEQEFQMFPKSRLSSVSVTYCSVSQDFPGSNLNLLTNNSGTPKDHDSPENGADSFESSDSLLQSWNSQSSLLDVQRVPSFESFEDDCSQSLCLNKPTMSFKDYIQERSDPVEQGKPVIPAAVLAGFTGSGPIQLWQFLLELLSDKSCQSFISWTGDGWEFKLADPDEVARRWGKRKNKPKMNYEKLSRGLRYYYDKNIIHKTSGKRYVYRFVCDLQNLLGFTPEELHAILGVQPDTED
Method in brief: as §1

ETV7 = target: T9, ETV7 (Homo sapiens, UniProt Q9Y603 1-341)
T9 sequence: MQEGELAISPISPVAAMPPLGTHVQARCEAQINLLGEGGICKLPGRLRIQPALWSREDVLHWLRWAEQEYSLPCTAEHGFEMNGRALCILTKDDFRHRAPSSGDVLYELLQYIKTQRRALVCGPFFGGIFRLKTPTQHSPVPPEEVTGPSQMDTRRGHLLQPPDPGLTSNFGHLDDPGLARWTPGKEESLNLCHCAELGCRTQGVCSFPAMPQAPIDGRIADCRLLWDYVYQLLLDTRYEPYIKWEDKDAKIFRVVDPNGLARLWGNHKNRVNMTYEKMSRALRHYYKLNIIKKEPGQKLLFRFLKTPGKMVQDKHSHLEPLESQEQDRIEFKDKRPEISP
Method in brief: as §1

ELF5 = target: T10, ELF5 (Homo sapiens, UniProt Q9UKW6-2 1-255)
T10 sequence: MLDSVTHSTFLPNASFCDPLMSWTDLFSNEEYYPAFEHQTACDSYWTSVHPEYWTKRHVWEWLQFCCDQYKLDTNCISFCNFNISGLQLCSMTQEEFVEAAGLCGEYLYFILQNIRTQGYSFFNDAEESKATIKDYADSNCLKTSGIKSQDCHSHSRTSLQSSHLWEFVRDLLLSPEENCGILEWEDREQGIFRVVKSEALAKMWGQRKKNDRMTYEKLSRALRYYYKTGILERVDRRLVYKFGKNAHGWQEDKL
Method in brief: as §1

ETV3 = target: T11, ETV3 (Homo sapiens, UniProt P41162-2 1-143)
T11 sequence: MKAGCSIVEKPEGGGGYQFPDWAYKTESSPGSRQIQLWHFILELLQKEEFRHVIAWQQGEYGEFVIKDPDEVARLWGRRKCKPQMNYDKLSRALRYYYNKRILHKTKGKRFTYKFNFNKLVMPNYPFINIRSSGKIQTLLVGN
Method in brief: as §1

ETV6 = ETV6 (Homo sapiens, UniProt P41212 1-452)
Method in brief: as §1

SPDEF = target: T12, SPDEF (Homo sapiens, UniProt O95238 1-335)
T12 sequence: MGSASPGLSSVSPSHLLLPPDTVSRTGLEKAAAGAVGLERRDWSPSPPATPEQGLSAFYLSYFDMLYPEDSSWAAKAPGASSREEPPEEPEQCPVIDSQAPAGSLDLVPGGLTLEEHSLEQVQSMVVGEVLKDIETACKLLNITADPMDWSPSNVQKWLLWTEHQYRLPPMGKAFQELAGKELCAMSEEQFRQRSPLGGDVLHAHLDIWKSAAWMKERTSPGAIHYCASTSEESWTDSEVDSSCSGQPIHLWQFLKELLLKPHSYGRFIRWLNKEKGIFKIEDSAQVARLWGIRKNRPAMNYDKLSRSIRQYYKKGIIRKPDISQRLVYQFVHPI
Method in brief: as §1

Sequence of ELF4 (Q99607 whole entry): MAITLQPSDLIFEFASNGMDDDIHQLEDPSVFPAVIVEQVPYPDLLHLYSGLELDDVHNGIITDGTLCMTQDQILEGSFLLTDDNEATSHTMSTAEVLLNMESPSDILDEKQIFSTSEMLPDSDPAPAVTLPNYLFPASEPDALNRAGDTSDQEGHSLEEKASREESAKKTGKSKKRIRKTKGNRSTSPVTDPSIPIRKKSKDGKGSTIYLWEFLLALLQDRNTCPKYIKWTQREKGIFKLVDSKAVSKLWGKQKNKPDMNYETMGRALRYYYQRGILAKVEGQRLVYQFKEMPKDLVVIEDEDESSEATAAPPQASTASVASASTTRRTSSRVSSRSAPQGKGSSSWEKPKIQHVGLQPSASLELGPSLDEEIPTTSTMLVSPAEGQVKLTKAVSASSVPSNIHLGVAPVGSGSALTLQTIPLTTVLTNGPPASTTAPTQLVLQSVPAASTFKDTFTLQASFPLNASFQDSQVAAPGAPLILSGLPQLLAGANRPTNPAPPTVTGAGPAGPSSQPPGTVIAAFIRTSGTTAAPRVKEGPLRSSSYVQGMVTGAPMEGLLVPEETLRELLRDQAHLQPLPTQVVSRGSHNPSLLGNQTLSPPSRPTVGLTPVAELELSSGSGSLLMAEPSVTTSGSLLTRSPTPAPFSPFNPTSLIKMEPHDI
Sequence of ETV5 (P41161 whole entry): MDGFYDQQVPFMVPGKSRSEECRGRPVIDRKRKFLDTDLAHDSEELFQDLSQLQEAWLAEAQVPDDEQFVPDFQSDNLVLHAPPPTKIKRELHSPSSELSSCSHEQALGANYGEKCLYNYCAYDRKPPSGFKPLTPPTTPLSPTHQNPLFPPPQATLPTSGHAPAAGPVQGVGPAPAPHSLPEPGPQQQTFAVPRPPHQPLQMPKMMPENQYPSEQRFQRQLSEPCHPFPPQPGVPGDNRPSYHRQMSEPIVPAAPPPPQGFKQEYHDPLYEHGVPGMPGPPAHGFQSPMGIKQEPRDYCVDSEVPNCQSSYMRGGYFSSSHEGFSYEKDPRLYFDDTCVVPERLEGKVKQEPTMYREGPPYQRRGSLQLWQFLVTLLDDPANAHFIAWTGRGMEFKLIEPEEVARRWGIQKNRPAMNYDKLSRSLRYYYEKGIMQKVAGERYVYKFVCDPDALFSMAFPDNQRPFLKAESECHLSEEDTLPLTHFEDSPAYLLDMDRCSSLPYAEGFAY
Sequence of ETV6 (P41212 whole entry): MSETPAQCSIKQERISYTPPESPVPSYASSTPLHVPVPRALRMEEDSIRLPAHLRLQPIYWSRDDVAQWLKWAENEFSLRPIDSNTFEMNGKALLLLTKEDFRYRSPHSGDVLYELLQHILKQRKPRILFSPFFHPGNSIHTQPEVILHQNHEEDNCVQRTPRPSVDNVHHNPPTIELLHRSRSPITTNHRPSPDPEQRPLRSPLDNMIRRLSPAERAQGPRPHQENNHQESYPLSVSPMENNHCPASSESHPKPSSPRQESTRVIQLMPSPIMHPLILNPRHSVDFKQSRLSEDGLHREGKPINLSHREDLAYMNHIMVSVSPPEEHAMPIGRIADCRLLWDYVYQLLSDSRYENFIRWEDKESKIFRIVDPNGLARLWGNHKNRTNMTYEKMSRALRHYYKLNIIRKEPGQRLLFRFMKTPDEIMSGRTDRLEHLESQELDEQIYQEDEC
Sequence of ETV1 (P50549 whole entry): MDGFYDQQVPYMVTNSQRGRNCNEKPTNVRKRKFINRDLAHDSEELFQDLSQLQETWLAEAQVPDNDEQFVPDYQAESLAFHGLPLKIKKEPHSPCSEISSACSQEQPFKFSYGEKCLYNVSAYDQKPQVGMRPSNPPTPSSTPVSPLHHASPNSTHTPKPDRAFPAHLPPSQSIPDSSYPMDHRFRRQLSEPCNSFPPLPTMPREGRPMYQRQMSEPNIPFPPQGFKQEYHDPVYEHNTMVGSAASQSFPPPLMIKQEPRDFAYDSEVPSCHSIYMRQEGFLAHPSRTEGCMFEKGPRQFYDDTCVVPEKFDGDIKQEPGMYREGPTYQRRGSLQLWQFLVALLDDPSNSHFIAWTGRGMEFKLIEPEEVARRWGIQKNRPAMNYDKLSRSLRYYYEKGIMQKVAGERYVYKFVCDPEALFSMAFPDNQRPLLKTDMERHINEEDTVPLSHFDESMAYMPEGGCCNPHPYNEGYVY

CATTCA
binding signal (FEV): 1.01 fold enrichment (6-mer frequency, TF over GST control) | binding signal (ETV5): 1.12 fold enrichment (6-mer frequency, TF over GST control) | binding signal (SPIC): 1.01 fold enrichment (6-mer frequency, TF over GST control) | binding signal (ELF4): 1.11 fold enrichment (6-mer frequency, TF over GST control) | binding signal (ELK4): 1.09 fold enrichment (6-mer frequency, TF over GST control) | binding signal (ETV2): 1.03 fold enrichment (6-mer frequency, TF over GST control) | binding signal (ELF3): 1.06 fold enrichment (6-mer frequency, TF over GST control) | binding signal (ETV1): 1.15 fold enrichment (6-mer frequency, TF over GST control) | binding signal (ERF): 1.11 fold enrichment (6-mer frequency, TF over GST control) | binding signal (ETV3L): 1.08 fold enrichment (6-mer frequency, TF over GST control) | binding signal (ETS2): 1.01 fold enrichment (6-mer frequency, TF over GST control) | binding signal (ETV7): 1.09 fold enrichment (6-mer frequency, TF over GST control) | binding signal (ELF5): 1.02 fold enrichment (6-mer frequency, TF over GST control) | binding signal (ETV3): 1.11 fold enrichment (6-mer frequency, TF over GST control) | binding signal (ETV6): 1.09 fold enrichment (6-mer frequency, TF over GST control)

CGCCAA
binding signal (FEV): 1.05 fold enrichment (6-mer frequency, TF over GST control) | binding signal (ETV5): 1.02 fold enrichment (6-mer frequency, TF over GST control) | binding signal (SPIC): 1.11 fold enrichment (6-mer frequency, TF over GST control) | binding signal (ELF4): 1.09 fold enrichment (6-mer frequency, TF over GST control) | binding signal (ELK4): 1.04 fold enrichment (6-mer frequency, TF over GST control) | binding signal (ETV2): 1.03 fold enrichment (6-mer frequency, TF over GST control) | binding signal (ELF3): 1.12 fold enrichment (6-mer frequency, TF over GST control) | binding signal (ERF): 1.07 fold enrichment (6-mer frequency, TF over GST control) | binding signal (ETS2): 1.04 fold enrichment (6-mer frequency, TF over GST control) | binding signal (ETV7): 1.01 fold enrichment (6-mer frequency, TF over GST control) | binding signal (ETV3): 1.04 fold enrichment (6-mer frequency, TF over GST control) | binding signal (ETV6): 1.03 fold enrichment (6-mer frequency, TF over GST control)

ACCCAA
binding signal (FEV): 1.05 fold enrichment (6-mer frequency, TF over GST control) | binding signal (ETV5): 1.08 fold enrichment (6-mer frequency, TF over GST control) | binding signal (SPIC): 1.2 fold enrichment (6-mer frequency, TF over GST control) | binding signal (ELF4): 1.18 fold enrichment (6-mer frequency, TF over GST control) | binding signal (ELK4): 1.08 fold enrichment (6-mer frequency, TF over GST control) | binding signal (ETV2): 1.13 fold enrichment (6-mer frequency, TF over GST control) | binding signal (ELF3): 1.26 fold enrichment (6-mer frequency, TF over GST control) | binding signal (ERF): 1.13 fold enrichment (6-mer frequency, TF over GST control) | binding signal (ETV3L): 1.13 fold enrichment (6-mer frequency, TF over GST control) | binding signal (ETS2): 1.04 fold enrichment (6-mer frequency, TF over GST control) | binding signal (SPDEF): 1.04 fold enrichment (6-mer frequency, TF over GST control) | binding signal (ETV7): 1.14 fold enrichment (6-mer frequency, TF over GST control) | binding signal (ELF5): 1.06 fold enrichment (6-mer frequency, TF over GST control) | binding signal (ETV3): 1.01 fold enrichment (6-mer frequency, TF over GST control) | binding signal (ETV6): 1.09 fold enrichment (6-mer frequency, TF over GST control)
